Screens from PubChem BioAssay.
Hits are enriched below; roughly 3.1% of the tested compounds scored in any of these assays.
luminol_inh_ctr – luminol signal inhibition, Nox1 inhibitor counter-screen; 16,000 compounds, 0.4% hits; HRP/luminol/H2O2 chemiluminescence counterscreen; AID 1823; inhibition, % at 6.7 µM; further: reference of the scale not given here
S1P1_agonist – S1P1 (human) receptor agonism. P21453. S1P1 agonist cell-based reporter assay. 16,000 compounds, 1.5% hits. AID 1044. activation, % at 4.5 µM; in the data active means activation above about 80%
NOTCH_ag – NOTCH pathway agonism; 15,000 compounds, 0.4% hits; activation, % at 2.5 µM; NOTCH signaling luciferase reporter cells, luminescence; in the data active means activation above about 2.2%
Nox1_inh – inhibitors of human NADPH oxidase 1 (Nox1); HT29 cells, luminol chemiluminescence ROS; inhibition, % at 6.7 µM; Q9Y5S8; 16,000 compounds, 0.81% hits
An asterisk follows results filed as active. Unless noted, no stated cut-off is given here; in the data, active means inhibition above about 75%; inactive means the rest.

SMILES luminol_inh_ctr S1P1_agonist NOTCH_ag Nox1_inh
N#CC(C#N)=NNc1ccc(C(F)(F)F)cc1 8 115* -1 8
N#CC(C#N)=NNc1ccc(OC(F)(F)F)cc1 13 109* 0 18
CSc1ccc(C=C(C#N)C#N)s1 0 -2 -5 -13
Cc1ccsc1C=C(C#N)C#N -1 -2 0 -21
